Screens: PubChem BioAssay, several laboratories
Most compounds without a hit are left out; they make up all but 28% or so of the library.
D1 allo mod = allosteric modulators of human D1 dopamine receptor. AID 641. HEK293 D1, CRE-luciferase, dopamine EC30 potentiation; actives deviate in either direction. hit rate 5.9% among 58,000. B-score at 10 µM. P21728;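 active means luminescence count or its row- and column-corrected plate score outside the 99.7% band of the plate's sample wells, on either side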
Target sequence (P21728 whole entry, looked up): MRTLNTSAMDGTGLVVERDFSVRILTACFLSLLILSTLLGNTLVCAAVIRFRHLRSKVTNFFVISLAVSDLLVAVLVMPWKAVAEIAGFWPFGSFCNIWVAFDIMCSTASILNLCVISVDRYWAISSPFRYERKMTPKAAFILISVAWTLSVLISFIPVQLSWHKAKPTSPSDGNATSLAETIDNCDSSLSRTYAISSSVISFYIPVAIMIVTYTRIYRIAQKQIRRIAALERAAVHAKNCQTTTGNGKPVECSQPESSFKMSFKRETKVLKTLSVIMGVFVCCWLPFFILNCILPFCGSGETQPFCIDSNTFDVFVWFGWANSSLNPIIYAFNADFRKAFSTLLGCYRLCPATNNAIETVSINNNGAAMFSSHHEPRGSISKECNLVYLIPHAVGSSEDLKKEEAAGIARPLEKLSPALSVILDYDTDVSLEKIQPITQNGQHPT
CYP2C19 inhib = blocks human cytochrome P450 2C19; CYP2C19 Supersomes, luciferin-H EGE luminescence, 30 min; inhibition, % at 5 µM; hit rate 21% among 96,000; P33261;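 active means CYP2C19 inhibition above a set limit at 5 µM in the primary screen, cut at about 50% in these data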;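 further: plate controls were negative control wells for no effect and 2.5 mM tranylcypromine positive control for full effect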
CYP2C9 inh = human CYP2C9 inhibition. P11712. CYP2C9 Supersomes, luciferin-H conversion, luminescence. inhibition, % at 5 µM. hit rate 20% among 96,000;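 active means blocking of liver enzyme CYP2C9 beyond about 50% at 5 µM, limit read from the data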
CYP2C9 act = activators of human CYP2C9 | P11712 | recombinant CYP2C9, luciferin-H conversion, luminescence; stronger effect = higher value; factor 1 = untreated enzyme, 0 = blocked | activation factor at 5 µM | hit rate 1.4% among 96,000 | AID 1024;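 active means activation factor of 2 or more for CYP2C9 at a 5 µM dose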;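 further: 0 = sulfaphenazole-blocked wells and 1 = vehicle-only wells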
CYP2C19 act = increases human CYP2C19 enzyme activity | P33261 | recombinant CYP2C19, luciferin-H EGE luminescence; stronger effect = higher value; 0 = fully inhibited enzyme, 1 = untreated enzyme | activation factor at 5 µM | 96,000 tested, under 10 active;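 active means activation factor of at least 2 at 5 µM in the primary screen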;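 further: 0 = wells with 2.5 mM tranylcypromine and 1 = vehicle-only wells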
hDAT+cocaine = changed human dopamine transporter uptake under cocaine IC80; LLC-PK1 hDAT cells, [14C]-dopamine uptake with cocaine IC80; actives deviate in either direction; B-score at 10 µM; hit rate 1.3% among 110,000;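 active means Z score or B-score, a plate-position-corrected score, falls beyond the plate's 99.7% confidence bounds, in either direction; inactive means both scores lie inside the 99.7% bounds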;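 further: scored against the spread of the other compound wells on the same plate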
The depositor's hits bear a star; . = no result given.

SMILES | D1 allo mod | CYP2C19 inhib | CYP2C9 inh | CYP2C9 act | CYP2C19 act | hDAT+cocaine
Cc1ccc(OCCCC(=O)N2CCOCC2)cc1 | . | 75* | -8 | 1.1 | 0.2 | 0.79
Cn1c(=O)[nH]c(=O)c2c1nc(SCCN1CCOCC1)n2Cc1ccccc1 | 0.19 | -9 | 2 | 1 | 1.1 | -0.004
COc1ccc(NC(=O)CCc2nc(-c3ccc(C)cc3)no2)cc1Cl | -0.45 | 12 | 11 | 0.9 | 0.9 | -0.47
CCSC1=C(C#N)C2(CCCC2)C(C#N)=C(N)N1 | 1.4 | 95* | 95* | 0 | 0 | -2.7*
Cn1ncc(Cl)c1C(=O)N1CCCc2ccccc21 | . | 54* | 63* | 0.4 | 0.5 | -0.24
CC1(C)CC(=O)C2=C(C1)Nc1cc3c(cc1C2c1ccc2c(c1)OCO2)OCO3 (configuration not stated) | . | 48 | 76* | 0.2 | 0.5 | 0.23
CC(=O)NCc1nc2ccccc2n1C(C)C | -0.0014 | 4 | -6 | 1.1 | 1 | -0.84
COc1ccc(CNC(=O)c2cccnc2Sc2ccc(Cl)cc2)cc1 | . | -6 | 5 | 1 | 1.1 | -0.02
CC(C)NC(=O)c1cnc(Sc2ncc(C(F)(F)F)cc2Cl)n1C | . | 25 | -109 | 2.1* | 0.7 | -0.19
COc1ccc(-n2cnnc2SCC(=O)N(C)C2CCS(=O)(=O)C2)cc1 (configuration not stated) | 0.13 | -6 | -12 | 1.1 | 1.1 | -1.9
CCC(=O)Nc1ccccc1C(=O)OCC(=O)Nc1ccc(S(N)(=O)=O)cc1 | 0.014 | -5 | 33 | 0.7 | 1 | 0.063
CCn1cc(C(=O)NC(=S)Nc2cccc(O)c2)cn1 | . | 65* | -68 | 1.7 | 0.4 | -0.39
CCOC(=O)c1ccc(COC(=O)CNC(=O)CNC(=O)c2ccc(OC)cc2)o1 | 0.91 | 31 | 46 | 0.5 | 0.7 | 0.014
CCOC(=O)c1cc2c(C)n(-c3ccc(C)cc3)c(C)c2ccc1=O | . | 39 | 59* | 0.4 | 0.6 | -0.038
CCc1ccc(-n2c(O)cnc2Nc2nc(C)cc(C)n2)cc1 | . | 8 | 17 | 0.8 | 0.9 | 0.055
COc1ccc2[nH]c3nc(SCc4nnc(-c5ccccc5)o4)nnc3c2c1 | 0.12 | 50 | 64* | 0.4 | 0.5 | 0.078
CC1(c2nnc(-c3cccc(Cl)c3)o2)CC(c2ccc(F)cc2)=NO1 (configuration not stated) | . | . | . | . | . | 0.14
CCCCNC(=S)NNC(=O)c1cccnc1 | . | . | . | . | . | -8.2*
Cc1csc(Sc2ccc([N+](=O)[O-])cc2C(=O)OCC(=O)NC(=O)NC(C)(C)C)n1 | . | 19 | 72* | 0.3 | 0.8 | -0.41
Cc1ccc(C)c(CN2C(=O)C3(OCCCO3)c3ccccc32)c1 | 0.73 | 52* | 72* | 0.3 | 0.5 | -0.31
CCOC(=O)N1CCC(N2Cc3cccc(C(=O)Nc4ccc(CC)cc4)c3C2=O)CC1 | . | 94* | 100* | 0 | 0.1 | 4*
CC12CC(NC(=O)N1CCc1ccccc1)c1cc(Cl)ccc1O2 (configuration not stated) | -0.38 | . | . | . | . | 0.0063
CCN(CC)c1ccc(NC(=O)c2cnn(CC)c2)cc1 | . | 7 | -11 | 1.1 | 0.9 | 0.059
Cc1nc2c(C(=O)NCc3ccc(F)cc3)c[nH]n2c(=O)c1Cl | 0.28 | -6 | 63* | 0.4 | 1.1 | 0.37
Cc1ccc(O)c(N=CC2=C(O)c3ccccc3C2=O)c1 | 0.55 | 50 | 79* | 0.2 | 0.5 | -0.32
SMILES | D1 allo mod | CYP2C19 inhib | CYP2C9 inh | CYP2C9 act | CYP2C19 act | hDAT+cocaine
O=C(O)c1oc2ccc(Br)cc2c1-n1cccc1 | -0.36 | -10 | -4 | 1 | 1.1 | -0.41
Cc1cc(C)cc(SCc2noc(C(=O)NCc3ccccc3)c2C(=O)NCc2ccccc2)c1 | . | . | . | . | . | 1.5
Cc1ccc(-c2cnc(NC(=O)c3cccc(Br)c3)s2)c(C)c1 | . | -3 | 33 | 0.7 | 1 | 0.99
CCC(=O)Nc1nc2cc(OC)ccc2s1 | -1.6 | 5 | 16 | 0.8 | 1 | 1.1
CC(=O)C1=C(O)C(=O)N(CCN2CCOCC2)C1c1ccccc1 (configuration not stated) | 0.44 | -3 | 15 | 0.8 | 1 | -1.1
COc1ccc(NC(=O)CN(C)S(=O)(=O)c2ccc(Cl)cc2)c([N+](=O)[O-])c1 | . | -2 | -4 | 1 | 1 | -1.3
COc1ccc(C2Nc3ccccc3C(=O)N2c2ccc(C)cc2)cc1Cn1nnc2ccccc21 (configuration not stated) | . | 51* | 81* | 0.2 | 0.5 | 0.75
O=c1c2c(nc3c(-c4ccc(Cl)cc4)c[nH]n13)CCCC2 | 1.5 | -16 | -3 | 1 | 1.2 | 0.56
CCn1c(SCC(=O)N2CCN(c3ccc(F)cc3)CC2)nc2ccccc2c1=O | -1.4 | 63* | 59* | 0.4 | 0.4 | -0.84
O=C(Nc1ccccc1C(=O)NCCN1CCOCC1)c1ccco1 | -0.79 | 12 | 16 | 0.8 | 0.9 | -0.38
CCn1nc(C)c(NS(=O)(=O)c2ccccc2)c1C | . | 85* | 11 | 0.9 | 0.2 | -0.085
O=C(COC(=O)C1CC2C=CC1C2)Nc1ccc2c(c1)OC(F)(F)O2 (configuration not stated) | 1 | . | . | . | . | 2.2
COc1cccc(N2CCN(C(=O)CCn3c(=S)[nH]c4cc5c(cc4c3=O)OCO5)CC2)c1 | -0.024 | -1 | 32 | 0.7 | 1 | -0.83
C[C@]12C=CC(=O)C=C1CC[C@H]1[C@@H]3C[C@@H](O)[C@](O)(C(=O)CO)[C@@]3(C)C[C@H](O)[C@@]12F | -6.4* | . | . | . | . | 1.2
Fc1ccc(-c2nc3nc4ccccc4nc3n2Cc2ccco2)cc1 | 0.32 | 13 | 29 | 0.7 | 0.9 | 0.0044
C=CCn1c(SCC(=O)Nc2ccccc2CC)nnc1-c1ccncc1 | -0.097 | 91* | 48 | 0.5 | 0.1 | -0.027
CC1CCN(C(=O)c2ccc(NC(=O)C3CCCO3)cc2)CC1 (configuration not stated) | -0.57 | -2 | 10 | 0.9 | 1 | -0.98
Cc1ccc(S(=O)(=O)N2CCN(C)CC2)c(C)c1 | . | 36 | -48 | 1.5 | 0.6 | -0.78
O=C(/C=C/c1c(Cl)cccc1Cl)N1CCN(c2ncccn2)CC1 | . | 96* | 52* | 0.5 | 0 | 0.21
CCc1nc(SCC(=O)Nc2cccc(C(F)(F)F)c2)c2c(=O)n(C)c(=O)n(C)c2n1 | . | 66* | 52* | 0.5 | 0.3 | -0.9
O=C1OCCC1Sc1nc2cc(Cl)ccc2n1Cc1ccccc1 (configuration not stated) | . | 59* | 48 | 0.5 | 0.4 | -0.4
CCOC(=O)c1cnc(SC)nc1Nc1cccc(F)c1 | 2.5 | 35 | 70* | 0.3 | 0.6 | -1.7
CCS(=O)(=O)Nc1ccc(C(=O)c2ccccc2)cc1 | . | . | . | . | . | 0.36
COc1ccc(C2C3=C(N=C4SCC(=O)N42)c2ccccc2CC3)cc1OC (configuration not stated) | 0.032 | 39 | 54* | 0.5 | 0.6 | 1
CC(C)(C)C(=O)CNS(=O)(=O)c1ccc(S(=O)(=O)NC2CCCC2)cc1 | -0.46 | 89* | 47 | 0.5 | 0.1 | 0.28
CCc1nc(SCC(=O)N2CCc3ccccc32)c2oc3ccccc3c2n1 | -0.057 | . | . | . | . | .
CC(=O)Nc1cc(C(=O)N2CCCC2)ccc1S(=O)(=O)c1ccc(Cl)cc1 | . | -3 | 6 | 0.9 | 1 | -1
COC(=O)c1sc2ncccc2c1OCc1cccc(Cl)c1 | . | -2 | 2 | 1 | 1 | -0.05
Cc1ccc(S(=O)(=O)c2n[nH]n3c2nc(=O)c2ccccc23)cc1 | -0.0098 | -5 | 94* | 0.1 | 1.1 | 0.35
CCC(=NCc1ccccc1)c1c(C(F)(F)F)[nH]n(-c2nc3ccccc3s2)c1=O | . | 68* | 94* | 0.1 | 0.3 | 0.32
